Experimental data: PubChem BioAssay (EPA / NIEHS)
Values joined by “and” are separate entries in the source; they are usually repeats but may differ in a detail not shown here. Equal values may be shown once. Results filed as inconclusive are left out. Some compounds were tested as several samples or in several runs, with calls that do not always agree. Active and inactive are the calls of the source. How the source made its calls, unless noted: active means hit-call score of the fitted dose curve at least 0.9, where 1 is the maximum; inconclusive means response in the unintended direction; inactive means score below 0.9.

Key:
[1] = biological target: Estrogen receptor (Homo sapiens) (UniProt P03372); test: OT_ERa_GFPERaERE_0480: Odyssey Thera (OT) 8-hour HeLa Transcription Induction Assay for Estrogen Receptor (AID 2283381; active means hit-call score of the fitted dose curve at least 0.9, where 1 is the maximum; inactive means score below 0.9)
Chain of Estrogen receptor (Homo sapiens) (P03372 whole entry, looked up): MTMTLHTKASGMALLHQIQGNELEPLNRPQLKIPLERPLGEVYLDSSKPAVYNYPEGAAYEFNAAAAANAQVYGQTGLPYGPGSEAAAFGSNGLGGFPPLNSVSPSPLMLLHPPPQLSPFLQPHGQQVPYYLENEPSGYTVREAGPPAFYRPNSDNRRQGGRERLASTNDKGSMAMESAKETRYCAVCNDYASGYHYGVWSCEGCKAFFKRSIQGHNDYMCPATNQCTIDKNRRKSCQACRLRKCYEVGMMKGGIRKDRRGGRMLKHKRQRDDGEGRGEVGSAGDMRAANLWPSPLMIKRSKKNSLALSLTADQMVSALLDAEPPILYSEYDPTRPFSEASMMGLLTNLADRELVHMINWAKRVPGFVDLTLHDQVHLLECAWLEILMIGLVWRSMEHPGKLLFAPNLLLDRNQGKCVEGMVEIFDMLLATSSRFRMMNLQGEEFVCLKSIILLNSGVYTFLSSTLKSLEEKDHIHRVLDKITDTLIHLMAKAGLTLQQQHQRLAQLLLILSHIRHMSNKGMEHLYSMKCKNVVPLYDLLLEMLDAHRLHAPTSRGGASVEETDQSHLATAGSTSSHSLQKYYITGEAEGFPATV
Outline: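 Fluorescent reporter signal, imaged by microscopy and scored with image-analysis algorithms, was taken 8 h after chemical dosing of HeLa cells; activity was fitted upward relative to DMSO.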

[2] = biological target: Estrogen receptor (Homo sapiens) (UniProt P03372); test: OT_ERa_GFPERaERE_0120: Odyssey Thera (OT) 2-hour HeLa Transcription Induction Assay for Estrogen Receptor (AID 2283382)
Outline: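 HeLa, 384-well, 2 h chemical exposure; GFP reporter induction (ERE), fluorescence microscopy; high content image analysis; positive fitting direction vs DMSO.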

[3] = biological target: Retinoic acid receptor RXR-alpha (Homo sapiens) (UniProt P19793); test: OT_NURR1_NURR1RXRa_0480: Odyssey Thera (OT) 8-hour HEK293T Protein Complementation Assay for Nurr1/retinoid X receptor (RXR) (AID 2283385)
Chain of Retinoic acid receptor RXR-alpha (Homo sapiens) (P19793 whole entry, looked up, the tested form may be a part): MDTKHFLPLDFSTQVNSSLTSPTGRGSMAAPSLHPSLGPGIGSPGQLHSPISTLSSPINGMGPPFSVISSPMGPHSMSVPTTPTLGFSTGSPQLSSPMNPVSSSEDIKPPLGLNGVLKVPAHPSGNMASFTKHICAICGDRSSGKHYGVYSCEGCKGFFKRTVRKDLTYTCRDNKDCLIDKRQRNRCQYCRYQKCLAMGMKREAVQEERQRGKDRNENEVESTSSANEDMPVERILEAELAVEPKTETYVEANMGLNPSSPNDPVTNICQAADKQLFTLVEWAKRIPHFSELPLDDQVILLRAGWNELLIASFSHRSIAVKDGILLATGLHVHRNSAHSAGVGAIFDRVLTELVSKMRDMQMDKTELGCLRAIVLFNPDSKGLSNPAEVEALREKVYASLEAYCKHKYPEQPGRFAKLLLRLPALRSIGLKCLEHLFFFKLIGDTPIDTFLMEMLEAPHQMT
Outline: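 8 h compound exposure, HEK293T; Nurr1/RXRα fragment complementation; fluorescence intensity; positive fitting direction vs DMSO baseline.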

[4] = biological target: Peroxisome proliferator-activated receptor gamma (Homo sapiens) (UniProt P37231); test: OT_PPARg_PPARgSRC1_0480: Odyssey Thera (OT) 8-hour Protein-Complementation Assay for Peroxisome Proliferator-activated Receptor Gamma / SRC-1 Co-activator (AID 2283387);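 further: nuclear to cytoplasmic split Venus YFP fluorescence ratio reporting PPARg SRC-1 interaction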
Chain of Peroxisome proliferator-activated receptor gamma (Homo sapiens) (P37231 whole entry, looked up, the tested form may be a part): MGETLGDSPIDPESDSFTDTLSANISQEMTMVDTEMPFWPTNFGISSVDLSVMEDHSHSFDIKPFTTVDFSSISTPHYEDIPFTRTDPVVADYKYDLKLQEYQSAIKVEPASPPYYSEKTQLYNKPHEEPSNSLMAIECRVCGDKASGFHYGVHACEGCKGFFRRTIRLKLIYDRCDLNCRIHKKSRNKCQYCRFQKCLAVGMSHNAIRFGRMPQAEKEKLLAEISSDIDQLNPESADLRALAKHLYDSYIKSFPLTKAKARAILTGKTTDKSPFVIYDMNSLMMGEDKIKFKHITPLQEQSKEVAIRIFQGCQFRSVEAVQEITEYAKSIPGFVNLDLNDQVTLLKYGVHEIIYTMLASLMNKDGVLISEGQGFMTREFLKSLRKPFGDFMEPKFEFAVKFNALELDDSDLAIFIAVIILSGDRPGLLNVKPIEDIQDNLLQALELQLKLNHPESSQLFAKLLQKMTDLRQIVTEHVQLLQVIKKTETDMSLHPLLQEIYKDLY
Outline: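 Protein-fragment complementation of split Venus YFP reports PPARg/SRC-1 interaction in HEK293T (transfected 48 h before treatment), exposed 8 h. Readout: N/C fluorescence ratio at 488 nm from imaging, Draq5 for segmentation, positive fit relative to DMSO.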

[5] = biological target: Bile acid receptor (Homo sapiens) (UniProt Q96RI1); test: OT_FXR_FXRSRC1_0480: Odyssey Thera (OT) 8-hour HEK293T Protein-Complementation Assay for Farnesoid X receptor/SRC-1 Co-activator (AID 2283383)
Chain of Bile acid receptor (Homo sapiens) (Q96RI1 whole entry, looked up, the tested form may be a part): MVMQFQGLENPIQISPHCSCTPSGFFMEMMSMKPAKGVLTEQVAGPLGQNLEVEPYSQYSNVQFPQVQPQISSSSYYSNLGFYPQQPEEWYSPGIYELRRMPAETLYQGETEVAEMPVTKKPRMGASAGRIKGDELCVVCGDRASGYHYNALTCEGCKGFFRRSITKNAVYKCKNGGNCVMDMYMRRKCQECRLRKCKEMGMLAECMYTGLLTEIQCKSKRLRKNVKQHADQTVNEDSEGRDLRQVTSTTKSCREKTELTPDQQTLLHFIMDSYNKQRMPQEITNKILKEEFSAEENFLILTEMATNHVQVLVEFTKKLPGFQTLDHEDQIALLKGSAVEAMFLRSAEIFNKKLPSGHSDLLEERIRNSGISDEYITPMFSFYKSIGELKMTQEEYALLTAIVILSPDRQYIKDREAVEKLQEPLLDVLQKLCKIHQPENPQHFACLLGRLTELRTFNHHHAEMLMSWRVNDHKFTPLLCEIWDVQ
Outline: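 Human kidney HEK293T cells carried FXR/SRC-1 fragment-complementation constructs. Compounds were added and incubated 8 h. Reporter reassembly upon receptor–co-activator interaction was then quantified by fluorescence, with curves fitted in the positive direction relative to DMSO.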

[6] = biological target: Bile acid receptor (Homo sapiens) (UniProt Q96RI1); test: OT_FXR_FXRSRC1_1440: Odyssey Thera (OT) 24-hour HEK293T Protein-Complementation Assay for Farnesoid X receptor/SRC-1 Co-activator (AID 2283384)
Outline: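 Compounds are applied to human kidney HEK293T cells expressing bait and prey fused to reporter protein fragments; after 24 h, reconstituted reporter fluorescence is measured. Activity is fitted as signal gain over DMSO.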

[7] = biological target: Peroxisome proliferator-activated receptor gamma (Homo sapiens) (UniProt P37231); test: OT_PPARg_PPARgSRC1_1440: Odyssey Thera (OT) 24-hour Protein-Complementation Assay for Peroxisome Proliferator-activated Receptor Gamma/ SRC-1 Co-activator (AID 2283388);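 further: nuclear to cytoplasmic ratio of reconstituted Venus YFP fluorescence in fixed imaged cells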
Outline: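 Cells carrying the PPARg/SRC-1 fragment-complementation reporter receive compound for 24 hours, are fixed and counterstained with Draq5, then imaged. Increased nuclear relative to cytoplasmic YFP fluorescence above DMSO baseline indicates binding activity.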

[8] = biological target: Retinoic acid receptor RXR-alpha (Homo sapiens) (UniProt P19793); test: OT_NURR1_NURR1RXRa_1440: Odyssey Thera (OT) 24-hour HEK293T Protein Complementation Assay for Nurr1/retinoid X receptor (RXR) (AID 2283386)
Outline: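 Interaction of Nurr1 with RXRα brings fused reporter fragments together in human HEK293T cells, restoring a functional reporter. Fluorescence intensity is measured 24 h after chemical treatment, and values are analysed in the positive direction against DMSO.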

[9] = CEETOX_H295R_11DCORT: CeeTox H295R High-throughput Steroidogenesis Assay for 11-Deoxycortisol (11DCORT) (AID 2283432; active means hit-call score of the fitted dose curve at least 0.9, where 1 is the maximum; inactive means score below 0.9); conditions: actives raise or lower the signal
Outline: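 Human adrenal H295R cells were prestimulated with 10 uM forskolin for 48 h, then exposed to test chemical (0.1% DMSO final) for 48 h. Medium 11-deoxycortisol was quantified by MTBE extraction and HPLC-MS/MS; bidirectional fitting relative to DMSO.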

[10] = CEETOX_H295R_OHPROG: CeeTox H295R High-throughput Steroidogenesis Assay for OH-Progesterone (OHPROG) (AID 2283435; active means hit-call score of the fitted dose curve at least 0.9, where 1 is the maximum; inactive means score below 0.9;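 on AC50: 17alpha-hydroxyprogesterone secreted into medium measured by HPLC-MS/MS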); conditions: actives raise or lower the signal
Outline: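 H295R, 10 uM forskolin prestim 48 h; cmpd in 0.1% DMSO 48 h; medium MTBE-extracted, HPLC-MS/MS for OH-progesterone; 7-pt std curve; bidirectional fit vs DMSO; MTT viability, chemicals diluted until viability >/=70%.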

[11] = CEETOX_H295R_CORTIC: CeeTox H295R High-throughput Steroidogenesis Assay for Corticosterone (CORTIC) (AID 2283437; active means hit-call score of the fitted dose curve at least 0.9, where 1 is the maximum; inactive means score below 0.9;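 further: corticosterone secreted into medium quantified by mass spectrometry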); conditions: actives raise or lower the signal
Outline: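 H295R cells were prestimulated 48 h with 10 uM forskolin, then exposed 48 h to test chemical in 0.1% DMSO. Medium corticosterone was MTBE-extracted and quantified by HPLC-MS/MS; bidirectional fit versus DMSO baseline.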

[12] = CEETOX_H295R_CORTISOL: CeeTox H295R High-throughput Steroidogenesis Assay for Cortisol (AID 2283438; active means hit-call score of the fitted dose curve at least 0.9, where 1 is the maximum; inactive means score below 0.9;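 further: cortisol secreted into medium quantified by LC-MS/MS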); conditions: actives raise or lower the signal
Outline: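 Forskolin 10 uM 48 h prestim → test cmpd in DMSO (0.1% final) 48 h → medium MTBE-extracted → LC-MS/MS cortisol vs 7-pt std curve. Gain/loss of signal fitted vs DMSO. MTT viability in same wells.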

[13] = CEETOX_H295R_PROG: CeeTox H295R High-throughput Steroidogenesis Assay for Progesterone (PROG) (AID 2283442; active means hit-call score of the fitted dose curve at least 0.9, where 1 is the maximum; inactive means score below 0.9;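 on AC50: human H295R adrenal cells primed with 10 µM forskolin before dosing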); conditions: actives raise or lower the signal
Outline: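 Measured analyte is progesterone secreted by H295R cells at 48 h of chemical treatment, following 10 uM forskolin priming. Quantitation used HPLC-MS/MS against a 7-point standard curve; cytotoxicity was checked by MTT absorbance.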

[14] = read-out: Tumor necrosis factor receptor superfamily member 6 (Homo sapiens) (UniProt P25445); test: LTEA_HepaRG_FAS: Life Technologies and Expression Analysis (LTEA) Assay for Fas cell surface death receptor (FAS) using HepaRG (AID 2283447; active means hit-call score of the fitted dose curve at least 0.9, where 1 is the maximum; inactive means score below 0.9); conditions: mRNA level, 48 h; actives raise or lower the signal
Outline: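 Differentiated human HepaRG cells, pre-cultured 48 h, were exposed in duplicate for 48 h to 8-point half-log concentrations (top 100 uM, 0.5% DMSO) in serum-free induction medium; FAS mRNA measured by qRT-PCR, normalized to ACTB/GAPDH/POLR2A, bidirectional fit versus DMSO.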

[15] = read-out: Fatty acid synthase (Homo sapiens) (UniProt P49327); test: LTEA_HepaRG_FASN: Life Technologies and Expression Analysis (LTEA) Assay for Fatty Acid Synthase (FASN) using HepaRG (AID 2283448; active means hit-call score of the fitted dose curve at least 0.9, where 1 is the maximum; inactive means score below 0.9); conditions: mRNA level, 48 h; actives raise or lower the signal
Outline: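 FASN expression changes, up or down relative to 0.5% DMSO, were measured by qRT-PCR in human HepaRG cells after 48 h treatment with chemicals at eight concentrations (half-log steps from 100 uM).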

[16] = CEETOX_H295R_ESTRADIOL: CeeTox H295R High-throughput Steroidogenesis Assay for Estradiol (AID 2283440; active means hit-call score of the fitted dose curve at least 0.9, where 1 is the maximum; inactive means score below 0.9;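 further: estradiol secreted into medium quantified by LC-MS/MS after dansyl derivatisation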); conditions: actives raise or lower the signal
Outline: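 Readout is estradiol in conditioned medium, quantified by reverse-phase HPLC-MS/MS against a 7-point standard curve. Cells: H295R, forskolin-stimulated, then dosed 48 h in 0.1% DMSO; activity fitted in both directions relative to DMSO.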

[17] = CEETOX_H295R_ESTRONE: CeeTox H295R High-throughput Steroidogenesis Assay for Estrone (AID 2283441; active means hit-call score of the fitted dose curve at least 0.9, where 1 is the maximum; inactive means score below 0.9;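 further: estrone secreted into medium measured by LC-MS/MS after dansyl derivatization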); conditions: actives raise or lower the signal
Outline: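 H295R cells prestimulated 48 h with 10 uM forskolin, then exposed 48 h to chemicals in 0.1% DMSO final; estrone in medium extracted with MTBE, dansyl-derivatized, quantified by HPLC-MS/MS; bidirectional fitting versus DMSO, viability by MTT.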

Measured: AC50

Chain of Fatty acid synthase (Homo sapiens) (P49327 whole entry, looked up): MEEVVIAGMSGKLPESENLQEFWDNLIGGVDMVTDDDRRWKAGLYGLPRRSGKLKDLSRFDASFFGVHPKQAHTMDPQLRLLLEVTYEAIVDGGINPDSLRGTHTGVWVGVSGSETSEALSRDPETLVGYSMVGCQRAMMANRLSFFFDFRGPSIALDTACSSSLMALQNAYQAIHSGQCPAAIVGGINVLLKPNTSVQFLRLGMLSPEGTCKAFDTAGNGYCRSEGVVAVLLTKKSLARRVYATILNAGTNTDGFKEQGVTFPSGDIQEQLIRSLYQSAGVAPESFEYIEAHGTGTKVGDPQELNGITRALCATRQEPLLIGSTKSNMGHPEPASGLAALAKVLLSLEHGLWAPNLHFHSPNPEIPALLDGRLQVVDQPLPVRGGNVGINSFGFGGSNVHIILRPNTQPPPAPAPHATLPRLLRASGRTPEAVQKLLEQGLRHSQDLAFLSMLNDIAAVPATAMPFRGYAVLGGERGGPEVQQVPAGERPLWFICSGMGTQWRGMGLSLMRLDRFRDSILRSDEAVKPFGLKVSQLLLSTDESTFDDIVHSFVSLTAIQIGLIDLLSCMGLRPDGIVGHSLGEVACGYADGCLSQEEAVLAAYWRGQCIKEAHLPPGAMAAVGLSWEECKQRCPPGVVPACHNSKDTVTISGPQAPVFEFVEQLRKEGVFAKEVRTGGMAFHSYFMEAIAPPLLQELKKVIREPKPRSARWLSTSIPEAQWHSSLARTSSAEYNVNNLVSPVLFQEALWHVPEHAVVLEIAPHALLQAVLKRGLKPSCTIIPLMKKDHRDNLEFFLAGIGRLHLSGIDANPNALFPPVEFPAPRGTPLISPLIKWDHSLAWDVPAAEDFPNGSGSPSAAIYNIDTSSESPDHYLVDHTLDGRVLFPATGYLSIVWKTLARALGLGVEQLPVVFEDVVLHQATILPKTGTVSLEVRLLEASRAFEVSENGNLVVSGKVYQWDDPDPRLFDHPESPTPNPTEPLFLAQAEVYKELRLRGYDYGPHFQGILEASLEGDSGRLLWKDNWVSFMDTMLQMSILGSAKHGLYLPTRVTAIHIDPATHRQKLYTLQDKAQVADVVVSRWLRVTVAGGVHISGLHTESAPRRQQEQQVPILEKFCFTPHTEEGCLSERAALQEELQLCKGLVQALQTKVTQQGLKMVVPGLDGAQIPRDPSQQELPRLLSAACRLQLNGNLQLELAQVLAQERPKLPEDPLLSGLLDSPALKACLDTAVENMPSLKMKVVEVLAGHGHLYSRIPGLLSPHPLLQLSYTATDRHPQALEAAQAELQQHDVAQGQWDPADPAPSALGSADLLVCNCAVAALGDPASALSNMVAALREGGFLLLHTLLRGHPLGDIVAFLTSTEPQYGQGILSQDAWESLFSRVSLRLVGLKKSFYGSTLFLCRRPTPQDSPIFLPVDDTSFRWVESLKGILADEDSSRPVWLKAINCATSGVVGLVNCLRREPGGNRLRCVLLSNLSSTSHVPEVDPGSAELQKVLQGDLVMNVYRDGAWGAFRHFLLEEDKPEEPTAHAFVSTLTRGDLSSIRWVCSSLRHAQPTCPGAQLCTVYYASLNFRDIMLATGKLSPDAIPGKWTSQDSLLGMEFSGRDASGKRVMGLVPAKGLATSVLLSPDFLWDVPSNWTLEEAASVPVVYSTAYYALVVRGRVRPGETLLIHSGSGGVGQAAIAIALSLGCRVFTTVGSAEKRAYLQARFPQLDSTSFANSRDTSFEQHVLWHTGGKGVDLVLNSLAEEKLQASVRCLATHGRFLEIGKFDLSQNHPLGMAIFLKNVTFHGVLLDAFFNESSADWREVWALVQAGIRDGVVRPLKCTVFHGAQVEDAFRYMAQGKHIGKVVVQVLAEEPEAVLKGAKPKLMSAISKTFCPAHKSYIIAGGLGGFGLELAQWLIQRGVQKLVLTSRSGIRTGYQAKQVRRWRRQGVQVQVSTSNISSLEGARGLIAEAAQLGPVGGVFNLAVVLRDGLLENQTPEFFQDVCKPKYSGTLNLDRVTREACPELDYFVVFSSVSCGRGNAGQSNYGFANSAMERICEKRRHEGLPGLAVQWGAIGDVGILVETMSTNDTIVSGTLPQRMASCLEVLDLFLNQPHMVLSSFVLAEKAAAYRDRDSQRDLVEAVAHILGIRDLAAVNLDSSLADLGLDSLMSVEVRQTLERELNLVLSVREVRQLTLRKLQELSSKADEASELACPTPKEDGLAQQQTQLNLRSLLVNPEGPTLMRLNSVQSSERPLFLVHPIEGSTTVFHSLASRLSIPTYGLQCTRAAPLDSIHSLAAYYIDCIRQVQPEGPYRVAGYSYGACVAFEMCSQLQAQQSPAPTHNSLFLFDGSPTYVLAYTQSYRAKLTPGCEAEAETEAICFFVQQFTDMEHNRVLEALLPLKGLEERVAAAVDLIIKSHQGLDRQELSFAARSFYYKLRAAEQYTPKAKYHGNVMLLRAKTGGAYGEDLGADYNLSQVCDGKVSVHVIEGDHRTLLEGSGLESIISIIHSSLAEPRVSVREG

COc1ccc(C=O)cc1
inactive: [1] | [2] | [3] | [4]

O=C(OC1CCCCC1)c1ccccc1C(=O)OC1CCCCC1
inactive: [1] | [2] | [4] | [7]
active: [5] 40.1 µM | [6] 61.8 µM | [3] 44.6 µM

O=C(Cc1ccccc1)c1ccccc1
active: [10] 43.6 µM | [13] 45.9 µM
not listed: [4] | [7] | [14] | [15] | [16] | [17]
inactive: all other assays above

O=C(O)C(Cl)(Cl)Cl
inactive: [3] | [8] | [4] | [14] | [15]

CCCCOCCOC(C)=O
inactive: [1] | [2] | [5] | [6] | [4]

COc1cc(-c2ccc(N)c(OC)c2)ccc1N
inactive: [3] | [8] | [4] | [10] | [13] | [14] | [15]
active: [8] 67.1 µM and 41.3 µM and 50 µM | [10] 1.9 µM | [13] 35.4 µM | [15] 55.6 µM

CC(C)(C)c1cc(O)ccc1O
active: [6] 62.2 µM | [3] 69.5 µM
inactive: [1] | [2] | [5] | [3] | [8] | [4] | [14] | [15]

C1CCC(NC2CCCCC2)CC1
inactive: [1] | [2] | [4] | [7] | [9] | [10] | [11] | [12]
active: [13] 12.7 µM

Nc1ccc(-c2ccc(N)c(Cl)c2)cc1Cl
inactive: [9] | [10] | [11] | [12] | [16] | [17] | [13]

Clc1nc(Cl)nc(Cl)n1
inactive: [1] | [2] | [3] | [8] | [7]

CC(=O)C=C(C)C
inactive: [8] | [4]
active: [1] 7.47 µM | [2] 22.9 µM

ClC1(Cl)C2(Cl)C3(Cl)C4(Cl)C(Cl)(Cl)C5(Cl)C3(Cl)C1(Cl)C5(Cl)C24Cl (centres undefined)
inactive: [1] | [2] | [5] | [6] | [3] | [8] | [4] | [14]
active: [15] 3.24 µM

CCC1(c2ccc(N)cc2)CCC(=O)NC1=O (centres undefined)
inactive: [1] | [2] | [6] | [8] | [4] | [7]

CC(C)(OO)c1ccccc1
inactive: [2] | [4] | [14] | [15]
active: [1] 35.3 µM

O=C1C2(Cl)C3(Cl)C4(Cl)C(Cl)(Cl)C5(Cl)C3(Cl)C1(Cl)C5(Cl)C24Cl (centres undefined)
active: [5] 10.7 µM | [6] 10.8 µM | [15] 93.5 µM
inactive: [4] | [14]

C=CC(=O)N(C)C
inactive: [9] | [10] | [11] | [12] | [16] | [17] | [13]

NC(=O)O
inactive: [1] | [2] | [3] | [14] | [15]

CC(=O)c1cc(C(C)(C)C)cc2c1CCC2(C)C
inactive: [1] | [2] | [4] | [7]
active: [3] 74.2 µM | [8] 86.9 µM

CCCCCCCCC(=O)NCc1ccc(O)c(OC)c1
inactive: [9] | [10] | [11] | [12] | [16] | [17] | [13]

OCC(O)CCl (centres undefined)
inactive: [1] | [2] | [3] | [8] | [4] | [7]

O=C/C=C/c1ccccc1
inactive: [1] | [2] | [3] | [8] | [4] | [7]

Cc1ccc(N)cc1Cl
inactive: [1] | [3] | [4]
active: [2] 0.789 µM

CCCCCCCCSC(=O)Oc1cc(Cl)nnc1-c1ccccc1
inactive: [1] | [2] | [3] | [4] | [7]

Cc1ccccc1N
inactive: [3] | [8] | [14] | [15]

CCOP(=S)(OCC)SCCS(=O)(=O)CC
active: [10] 14.9 µM | [13] 19.2 µM
inactive: [9] | [11] | [12] | [16] | [17]

CNC
inactive: [1] | [2] | [8] | [4]
